The results in this text go back to PubChem BioAssay (NCI).

About 83,000 compounds went through this panel and 20% of them were active in at least one assay; those are over-represented in the sample as a whole.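 Compound tested at a single concentration for 48 hours in 96-well plates; a percent growth value below 10 was scored as active.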 A number with no mark means an inactive call. Activity calls are given as the source filed them.

Common to all, as to assay: NCI-60 one-dose screen, 48 h (100 = growth as untreated, 0 = no growth, -100 = all killed)
One assay has as its system EKVX NSCLC. Conditions: 10 µM.
In another assay the test system is SN12C renal. As to conditions: 10 µM.
Another assay deals with UO-31 renal. As to conditions: 10 µM.
A further assay relates to TK-10 renal. Conditions: 10 µM unless noted.
In another assay the test system is ACHN renal. As to conditions: 10 µM.
In the next assay the test system is CAKI-1 renal. As to conditions: 10 µM.
In another assay the test system is A498 renal. As to conditions: 10 µM.
The next assay has as its system CCRF-CEM leukemia. Conditions: 10 µM.
For the next assay, the system named is MOLT-4 leukemia. Conditions: 10 µM.
For a further assay, the system named is SR leukemia. Conditions: 10 µM.
Another assay relates to RPMI-8226 leukemia. Conditions: 10 µM.
The next assay concerns OVCAR-8 ovarian. Conditions: 10 µM.
The subject of a further assay is OVCAR-5 ovarian. As to conditions: 10 µM.
The subject of a further assay is OVCAR-4 ovarian. Conditions: 10 µM.
In a further assay the test system is SK-OV-3 ovarian. Conditions: 10 µM.
The subject of another assay is IGROV1 ovarian. As to conditions: 10 µM.
Another assay concerns OVCAR-3 ovarian. Conditions: 10 µM.
The next assay concerns HS 578T breast. Conditions: 10 µM.
The subject of a further assay is NCI/ADR-RES ovarian. As to conditions: 10 µM.

For the compound `O=c1cc(-c2ccccc2)oc2c1ccc1ccccc12`, the growth with EKVX NSCLC is 80.1%; in the assay with SN12C renal, 84.2%; with UO-31 renal, 58.9%; in the assay with TK-10 renal, 108%; in the assay with ACHN renal it was 77%; with CAKI-1 renal, 90.8%. Also, the growth is 73% in the assay with A498 renal; 89.4% in the assay with CCRF-CEM leukemia; 75.6% in the assay on MOLT-4 leukemia; 67.3% in the assay with SR leukemia; 77.8% in the assay on RPMI-8226 leukemia; 82.3% with OVCAR-8 ovarian. Also, the growth in the assay on OVCAR-5 ovarian was 96%; with OVCAR-4 ovarian, 93.6%; with SK-OV-3 ovarian, 88.2%; with IGROV1 ovarian it was 94.1%; in the assay on OVCAR-3 ovarian it was 107%; in the assay with HS 578T breast, 97.8%. Also, in the assay with NCI/ADR-RES ovarian, the growth was 82.6%.
`Cc1cc(O)ccc1O`: the growth with EKVX NSCLC is 94.6%; in the assay on SN12C renal it was 95.3%; in the assay on UO-31 renal, 94.4%; with TK-10 renal, 123%; in the assay on ACHN renal it was 105%; with A498 renal it was 103%. Besides, the growth is 19.1% in the assay on CCRF-CEM leukemia; 65% in the assay with MOLT-4 leukemia; 104% in the assay with SR leukemia; 104% with OVCAR-8 ovarian; 116% with OVCAR-5 ovarian; 112% with SK-OV-3 ovarian. Further, the growth with IGROV1 ovarian was 114%; with OVCAR-3 ovarian, 110%; in the assay on HS 578T breast, 103%; with NCI/ADR-RES ovarian it was 96.5%.
For `CC(=O)OC(C(=O)O)c1ccccc1` (stereo not drawn), the growth is 111% with EKVX NSCLC; 101% in the assay with SN12C renal; 126% in the assay on UO-31 renal; 117% in the assay on TK-10 renal; 106% with ACHN renal; 104% with CAKI-1 renal. Besides, the growth in the assay on CCRF-CEM leukemia is 86%; with MOLT-4 leukemia, 95.5%; in the assay on SR leukemia it was 104%; in the assay with RPMI-8226 leukemia, 88.2%; in the assay on OVCAR-8 ovarian, 102%; with OVCAR-5 ovarian it was 105%. Besides, the growth in the assay with OVCAR-4 ovarian was 118%; in the assay on SK-OV-3 ovarian, 117%; with OVCAR-3 ovarian, 120%; with NCI/ADR-RES ovarian, 108%.
As for `CC(=O)OC(OC(C)=O)C1CCCO1` (stereo not drawn), the growth is 97.7% in the assay on EKVX NSCLC; 96.8% in the assay with SN12C renal; 103% with TK-10 renal; 98.7% with ACHN renal; 112% with CAKI-1 renal; 106% in the assay with A498 renal. Besides, the growth in the assay on CCRF-CEM leukemia is 109%; in the assay with MOLT-4 leukemia, 123%; with SR leukemia it was 135%; in the assay on RPMI-8226 leukemia, 114%; with OVCAR-8 ovarian it was 103%; in the assay with OVCAR-5 ovarian, 100%. The growth with OVCAR-4 ovarian was 97.9%; in the assay with IGROV1 ovarian, 110%; in the assay with OVCAR-3 ovarian, 114%; in the assay on HS 578T breast it was 105%; in the assay with NCI/ADR-RES ovarian it was 94.5%.
In the case of `O=c1cc(-c2ccccc2)[nH]c2c1CCCC2`, the growth in the assay with EKVX NSCLC was 43.3%; in the assay with SN12C renal, 44.6%; with UO-31 renal, 50.8%; with TK-10 renal, 34.5%; with CAKI-1 renal, 24.5%; with A498 renal, 19.2%. In addition, the growth in the assay on CCRF-CEM leukemia is 32.6%; in the assay on MOLT-4 leukemia, 41.1%; with SR leukemia, 30.5%; with RPMI-8226 leukemia, 21.3%; in the assay with OVCAR-8 ovarian, 39.7%; in the assay on OVCAR-5 ovarian, 39.3%. In addition, the growth was 49.8% with OVCAR-4 ovarian; 25.8% in the assay with SK-OV-3 ovarian; 44.3% in the assay on IGROV1 ovarian; 15.9% with OVCAR-3 ovarian; 16.3% with HS 578T breast; -40.8% (active) in the assay on NCI/ADR-RES ovarian.
Turning to `COc1ncnc2c1cnn2C`, the growth is 100% in the assay on EKVX NSCLC; 98.2% in the assay with SN12C renal; 108% in the assay on TK-10 renal; 98.1% in the assay with ACHN renal; 105% in the assay on CAKI-1 renal; 99.7% in the assay with A498 renal. In addition, the growth with CCRF-CEM leukemia is 97%; with MOLT-4 leukemia, 89.9%; in the assay with SR leukemia, 82.6%; with RPMI-8226 leukemia, 107%; in the assay on OVCAR-8 ovarian, 103%; in the assay with OVCAR-5 ovarian it was 103%. Also, the growth is 117% in the assay on OVCAR-4 ovarian; 104% in the assay on SK-OV-3 ovarian; 110% in the assay with IGROV1 ovarian; 109% in the assay with OVCAR-3 ovarian; 114% in the assay on HS 578T breast; 104% with NCI/ADR-RES ovarian.
With `Cc1ccncc1C(N)=O`, the growth was 106% in the assay on EKVX NSCLC; 101% in the assay with SN12C renal; 97% in the assay on UO-31 renal; 112% with TK-10 renal; 95.3% in the assay on ACHN renal; 64.4% in the assay on CAKI-1 renal. For the same compound, the growth in the assay with A498 renal is 82.7%; in the assay with CCRF-CEM leukemia it was 83.1%; in the assay with SR leukemia it was 109%; in the assay with OVCAR-8 ovarian it was 107%; with OVCAR-5 ovarian, 138%; in the assay on OVCAR-4 ovarian it was 96.8%. In addition, the growth in the assay with SK-OV-3 ovarian was 101%; in the assay on OVCAR-3 ovarian, 90.6%; in the assay on HS 578T breast, 116%; in the assay with NCI/ADR-RES ovarian it was 133%.
In the case of `COc1cc2c(cc1OC)[C@H](C(=O)O)[C@@H](c1ccc(OC(C)C)c(OC)c1)N(C)C2=O`, the growth in the assay with EKVX NSCLC is 92.7%; in the assay on SN12C renal, 90.4%; in the assay on TK-10 renal it was 96.2%; in the assay with ACHN renal, 96.2%; in the assay with CAKI-1 renal it was 80%; in the assay with A498 renal it was 137%. Also, the growth in the assay with CCRF-CEM leukemia was 96.6%; in the assay on MOLT-4 leukemia it was 94.3%; with RPMI-8226 leukemia it was 95.7%; in the assay with OVCAR-5 ovarian it was 98%; with OVCAR-4 ovarian, 100%; with SK-OV-3 ovarian it was 104%. The growth in the assay on IGROV1 ovarian is 138%; in the assay on OVCAR-3 ovarian, 104%; with HS 578T breast, 89.3%; in the assay on NCI/ADR-RES ovarian it was 111%.
As to `CCCCN(CCCC)CCCO`, the growth in the assay on EKVX NSCLC was 110%; in the assay with SN12C renal, 107%; in the assay with UO-31 renal, 104%; in the assay on TK-10 renal, 85%; in the assay on ACHN renal, 105%; with CAKI-1 renal, 106%. Further, the growth with A498 renal was 114%; with MOLT-4 leukemia it was 113%; in the assay with SR leukemia, 113%; in the assay on RPMI-8226 leukemia, 158%; in the assay on OVCAR-8 ovarian, 99.8%; in the assay with OVCAR-5 ovarian, 99.4%. In addition, the growth with OVCAR-4 ovarian is 108%; with SK-OV-3 ovarian, 110%; in the assay on IGROV1 ovarian, 125%; in the assay on OVCAR-3 ovarian, 101%; in the assay with NCI/ADR-RES ovarian, 105%.
